According to the supplement of paper PMC6555819:

Tests used:
Experiment in all cases: PBM binding z-score (relative to random genomic background probes); higher = stronger binding; sequences stand for … in GC…GCGATTGACAGCGTAGAATGAAGG
[1] = tested on: RARg homodimer (NR concentration 270 nM)
How it was run: (§1)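 Binding z-scores take random background probes as their reference. They come from custom Agilent 4×180K protein-binding microarrays incubated 1 h with ligand-free nuclear receptor dimers, with antibodies against each partner (one per run) detecting binding. Scanned fluorescence was regression-normalized.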

[2] = tested on: RXRa DBDmut IVT, anti-RXR (DBD mutation: RXRa K156A/R161A, NR concentration 90 nM)
How it was run: as §1

[3] = tested on: THRa homodimer (NR concentration 90 nM)
How it was run: as §1

[4] = tested on: VDR homodimer (NR concentration 270 nM)
How it was run: as §1

[5] = tested on: THRa:RXRa (NR concentration 90 nM, RXRa partner concentration 90 nM)
How it was run: as §1

Sequence | PBM binding z-score [1] | PBM binding z-score [2] | PBM binding z-score [3] | PBM binding z-score [4] | PBM binding z-score [5]
TATACAGGGTCAAAGGTCAGAGTACGAATGTCGA | 7.28 | 3.34 | 1.79 | 4.33 | –
CGTCAAAGGTCAATGCTAGGTCAGTGAAAGCATT | 8.73 | 3.76 | 1.42 | 2.5 | 4.77
CAAACGAGGTCAAGGTCAAAGTCGGTTTGTGCCA | 8.18 | 4.52 | 4.79 | 6.15 | –
CAAACAAGGTCAAAGGTCAAAGTCGAGCCAACCA | 8.75 | 4.5 | 2.79 | 5.62 | –
TCTAGTCGGTCAAAGGTCACACACTCGAAATGCG | 7.3 | 1.78 | 2.24 | 2.75 | 4.13
ATCGAAAGGTCAACGAGGTGAGTATACACCGTTT | 8.92 | 3.23 | 1.96 | 3.29 | 4.42
CCTACTGGGTCAAAGGTCATTGATTCCAATGCTC | 5.88 | 2.87 | 1.69 | 3.95 | 4.52
CAAACTAGGTCAAAAGGTCAAAGTCCGCTTCCCG | 8.65 | 2.66 | 1.87 | 3.77 | 4.48
CCTTACGGGTCACGAGGTCATAGCACGACGAGCG | 6.74 | 3.05 | 3.43 | 4.83 | 4.58
CGTCAAAGGTCAGAGAGGTCAGTGAATGCCGAGT | 9.03 | 3.48 | 1.6 | 5.19 | 4.37
ATCGAAAGGTCAAGGTGAGTATAGAGAAAGGGAA | 8.56 | 2.66 | 1.8 | 1.84 | 4.3
CGTCAAAGGTCAACTAAGGTAACGTAAAGCACGC | 9.23 | 3.52 | 2.46 | 2.23 | 5.48
CCTTAGGGGTCACGAGGTTATAGCACGACGAGCG | 8.18 | 4.14 | 1.8 | 4.55 | 4.53
CAAACGAGGTCAAGAGGTCAAAGTCCGCTTCCCG | 8.65 | 4.19 | 4.11 | 6.32 | –
ACTCGGAGGTCAAAGGTCAGAGCTACGCCAGTGA | 8.15 | 3.82 | 1.5 | 3.99 | –
CAAACAAGGTCACCGGAAGGTCAAAGTCCGCATG | 8.72 | 4.24 | 4.44 | 5.94 | –
CGTCAAAGGTCAAGGTCAGTGAAAGAGACTCGAA | 9.35 | 3.45 | 2.28 | 3.23 | 4.33
CCTTAGGGGTCACTCCAGGTTATAGCATCGGAGT | 7.07 | 4.21 | 0.963 | 4.35 | –
GCTTACGGGTCAAAGGTCATAGCATGAATAGAAT | 7.46 | 3.56 | 1.04 | 3.19 | –

Sequence | PBM binding z-score [1] | PBM binding z-score [2] | PBM binding z-score [3] | PBM binding z-score [4] | PBM binding z-score [5]
CCTTAGGGGTCACTGACAGGTTATAGCATTTGGA | 7.67 | 4.43 | 0.822 | 3.55 | 4.27
CAAACGAGGTCAAAGGTCAAAGTCGAGCCAACCA | 8.66 | 4.97 | 3.26 | 6.2 | –
CAAACGAGGTCACCGGAAGGTCAAAGTCCGCATG | 8.7 | 4.24 | 4.61 | 6 | –
CCTTAAGGGTCACGAGGTTATAGCACGACGAGCG | 7.23 | 3.17 | 1.24 | 2.91 | 4.24
CGTCCGAGGTCAAGGTCAGTGAAAGAGACTCGAA | 7.79 | 4.19 | 3.97 | 4.69 | 4.37
CAAAATAGGTCAAAGGTCAAAGTCGAGCCAACCA | 7.97 | 2.84 | 1.18 | 2.93 | 4.79
TCTCGGAGGTCACGAAAGGTCAGAGCTCGACATC | 9.26 | 3.38 | 2.36 | 3.58 | –
TTACCAAGGTCAAAGGTCGTTGATGCACGCCTTG | 6.63 | 3.96 | 2.76 | 4.36 | 4.73
CAAAATAGGTCACCGGAAGGTCAAAGTCCGCATG | 8.46 | 2.03 | 1.82 | 3.41 | 4.65
CTCGAAAGGTCATGCTCAGGTGAGTATACCAAAC | 8.47 | 3.44 | 1.61 | 2.44 | 4.72
CGTCCAAGGTCAAAGGTCATTGAAGAGATGACGG | 8.52 | 4.24 | 3.04 | 5.06 | –
TGTCAAAGTTCAAAGGTCACGTAAGTATCCACAC | 9.03 | 4.57 | 1.88 | 5.69 | –
CGTCAAAGGTCAAGGTAACGTAACAGAAAGCAGC | 8.73 | 3.48 | 1.83 | 1.62 | 4.25
ACTTAGGGGTCAACGAGGTTATAGCACGCGTATA | 7.64 | 4.82 | 1.8 | 6.45 | –
ATCGAAAGGTCAAAGGTGAGTATACCCACCCGAA | 8.44 | 3.46 | 0.712 | 2.97 | 4.31
CAAACGAGGTCACAGAGGTCAAAGTCCGTGCGTA | 9.3 | 4.98 | 5.02 | 10.5 | –
CCTGCTAGGTCAAAGGTCAGCTAAAGCAGCTCGC | 7.57 | 2.83 | 1.41 | 1.75 | 4.6
CGTCCAAGGTCAAAGGTCAATGAAGAGATGACGG | 8.5 | 3.93 | 2.5 | 3.6 | –
CCTTAGGGGTCAAGGTTATAGCACGGGTGGTACG | 7.42 | 3.5 | 1.39 | 4.22 | 4.36
